Most compounds without a hit are left out; they make up all but 3.2% or so of the library.
A3G deaminase – inhibitors of human APOBEC3G DNA deaminase | actives 0.28% (n = 330,000) | inhibition, % at 20 µM | Q9HC16 | recombinant A3G, ssDNA deamination FAM/TAMRA fluorescence;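 active = inhibition of at least 40% at 20 µM, with no more than 30% in the related APOBEC3A deaminase screen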;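 also: plate controls were DMSO wells with A3G for no effect and wells lacking A3G enzyme for full effect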
Target sequence (Q9HC16 whole entry, looked up): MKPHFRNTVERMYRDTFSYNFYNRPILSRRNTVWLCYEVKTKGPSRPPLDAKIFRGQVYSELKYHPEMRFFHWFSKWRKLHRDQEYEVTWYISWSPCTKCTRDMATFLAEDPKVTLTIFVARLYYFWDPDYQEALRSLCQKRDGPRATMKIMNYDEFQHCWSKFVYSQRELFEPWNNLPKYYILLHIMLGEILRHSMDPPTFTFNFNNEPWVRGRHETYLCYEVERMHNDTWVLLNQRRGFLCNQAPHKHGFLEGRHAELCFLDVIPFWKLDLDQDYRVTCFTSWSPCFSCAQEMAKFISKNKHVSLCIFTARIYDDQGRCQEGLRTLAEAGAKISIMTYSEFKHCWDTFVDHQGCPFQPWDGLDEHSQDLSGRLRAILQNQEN
NTR1 ag – NTR1 (human) agonism. P30989. NTR1-U2OS beta-arrestin-GFP spot imaging, agonist mode. activation, % at 20 µM. actives 0.17% (n = 330,000);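 active = activation at or above 40% of the spot to cytoplasm intensity ratio, with at least 20 cells analyzed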;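 also: 0% = DMSO without peptide and 100% = 100 nM NTR1 peptide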
AHR activator – activates the human aryl hydrocarbon receptor; P35869; AHR-responsive luciferase reporter cells, luminescence; activation, % at 5 µM; actives 2.5% (n = 320,000); in the data active = activation above about 47%;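 also: 0% = vehicle wells and 100% = reference agonist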
APOBEC3A inh – human APOBEC3A DNA deaminase inhibition; P31941; recombinant A3A, FAM/TAMRA ssDNA deamination fluorescence; inhibition, % at 20 µM; actives 0.41% (n = 330,000); AID 493011;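 active = at least 40% inhibition at 20 µM here, with at most 30% in a related deaminase screen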;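 also: plate controls were A3A with DMSO for no effect and wells lacking A3A enzyme for full effect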
Target sequence (P31941 whole entry, looked up): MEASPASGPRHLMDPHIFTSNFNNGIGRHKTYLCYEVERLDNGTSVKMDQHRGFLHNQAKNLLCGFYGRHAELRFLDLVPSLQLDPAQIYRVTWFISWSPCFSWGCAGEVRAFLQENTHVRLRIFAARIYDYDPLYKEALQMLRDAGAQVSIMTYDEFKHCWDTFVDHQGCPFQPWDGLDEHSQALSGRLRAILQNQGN
AHR act confirm – human AHR activation, confirmation; shares compounds with AHR activator; human cells, AHR-responsive luciferase reporter, luminescence; activation, % at 9 µM; actives 87% (n = 2,300); AID 2845; in the data active = activation above about 49%;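 also: HepG2 hepatoma cells carrying a DRE-driven firefly luciferase reporter; 0% = vehicle wells and 100% = reference agonist wells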
PXR act counter – PXR activation, counter-screen for AHR activators. shares compounds with AHR activator. cell-based PXR reporter, luciferase luminescence. activation, % at 11.6 µM. actives 88% (n = 2,300); in the data active = activation above about 11%;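 also: human hepatoma DPX-2 cells expressing full-length human PXR; 0% = DMSO and 100% = reference agonist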
Active calls of the source: *; nt = no result shown.

SMILES | A3G deaminase | NTR1 ag | AHR activator | APOBEC3A inh | AHR act confirm | PXR act counter
O=C(N/N=C/c1cccc([N+](=O)[O-])c1)c1c[nH]c2ccccc12 | 6.1 | -0.3 | 97.4* | 0.3 | 139.7* | 19.1*
COc1ccc(-n2nc3c(c2NC(=O)C(C)Oc2ccccc2)CS(=O)C3)cc1 (configuration not stated) | 3.9 | -0.2 | 3.1 | -0.9 | nt | nt
O=C(/C=C/Nc1ccccc1)c1ccccc1 | -6.7 | -0.2 | 1.6 | -3.7 | nt | nt
O=C1C=C(c2cccc(Br)c2)C[C@@H](c2ccc3c(c2)OCO3)C1 | -12.2 | 4.4 | 86.4* | -4.4 | 83.3* | 32.9*
Clc1ccsc1-c1csc(-c2cccnc2)n1 | -4.0 | 2.1 | 84.7* | -2.3 | 142.2* | 25.0*
Cc1cccc(NC(=O)C2CCCN(c3cnccn3)C2)c1 (configuration not stated) | -3.7 | -1.4 | 87.8* | -1.2 | 70.4* | 31.6*
O=C1C=C(c2cccc3c2sc2ccccc23)C[C@@H](c2ccc(Cl)cc2)C1 | -7.8 | 4.2 | 1.2 | -3.3 | nt | nt
c1cncc(-c2nc(-c3ccc4c(c3)OCO4)cs2)c1 | -3.9 | 2.5 | 94.7* | -1.4 | 80.4* | 26.8*
CCc1ccc2oc(-c3cc(N)cc(C)c3O)nc2c1 | 2.2 | 2.5 | 114.4* | -2.3 | 117.2* | 12.1*
COc1ccc(C(=O)N2CCC(n3c(C)nc4cc(F)ccc43)CC2)cc1 | -10.3 | -0.6 | 2.4 | -0.8 | nt | nt
O=C(Nc1cc(-c2ccccc2)nn1C1CCCCC1)c1ccc(Cl)cc1 | -1.5 | 4.6 | -1.1 | 1.0 | nt | nt
CCN(CC)c1ccc(/C=C2\NC(=O)NC2=O)cc1 | -4.8 | -2.3 | 87.8* | -2.0 | 56.5* | 11.3*
COc1ccc(NC(=O)Nc2nnc(-c3cccs3)s2)cc1 | -1.9 | 1.2 | 89.8* | 4.3 | 101.6* | 36.9*
Cc1ccc(-c2cc(-c3cccs3)[nH]n2)c(O)c1 | 11.3 | 4.8 | 109.1* | 2.3 | 118.0* | nt
O=C(Nc1ccc2c(c1)OCO2)c1ccc(Cl)cc1Cl | -7.2 | 0.7 | 8.0 | -2.6 | nt | nt
COCCCN1CN(S(=O)(=O)c2ccc(C)cc2C)c2nc3ccccc3nc21 | -5.5 | 2.4 | -1.0 | -7.5 | nt | nt
O=C(NCC1CCN(Cc2ccccc2F)CC1)Nc1cccc(Br)c1 | 3.1 | 0.5 | -1.4 | 1.0 | nt | nt
Cc1cccc(C)c1OCc1nc2ccccc2c(=O)n1/N=C/c1c[nH]c2ccccc12 | -0.1 | 29.6 | 102.1* | -1.8 | 32.2 | 112.1*
FC(F)(F)c1cc(-c2ccc3c(c2)OCO3)nc(NCc2ccco2)n1 | 0.8 | 3.3 | 91.0* | -0.3 | 75.5* | 25.5*
COc1cc(C)nc(Nc2nc(C)c(C(C)=O)s2)n1 | 5.1 | -0.5 | 108.4* | 7.2 | 37.8 | 11.1*
CSc1nc2[nH]c3c(c2c2nnnn12)CCCC3 | 6.5 | 1.4 | 115.6* | 3.3 | 106.9* | 44.3*
CCOC(=O)/C(C#N)=C/Nc1ccccc1OC(F)(F)F | -0.3 | 2.3 | 9.8 | -5.0 | nt | nt
O=C1C=C(c2ccccc2)C[C@@H](c2ccc3c(c2)OCO3)C1 | -10.0 | 1.7 | 36.4 | -2.7 | nt | nt
Cn1c(=O)c([N+](=O)[O-])c(NCc2ccc3c(c2)OCO3)c2ccccc21 | -7.1 | -0.3 | 88.8* | -2.8 | 98.6* | 86.5*
O=C(NC(=S)N1CCN(c2ccccn2)CC1)c1ccccc1 | -5.7 | 0.5 | -0.8 | -4.5 | nt | nt
SMILES | A3G deaminase | NTR1 ag | AHR activator | APOBEC3A inh | AHR act confirm | PXR act counter
Nc1nc2ccccc2[nH]1 | 0.5 | -1.1 | nt | 0.8 | nt | nt
CCc1ccc(C(=O)Nc2ccc(OC)c(S(=O)(=O)N3CCOCC3)c2)cc1 | -4.8 | 0.9 | 9.6 | -2.2 | nt | nt
CCC(CO)NS(=O)(=O)c1cc(-c2nn(C)c(=O)c3ccccc23)ccc1C (configuration not stated) | -6.7 | 2.9 | 1.3 | -3.6 | nt | nt
O=C(Cn1c(=O)c2cccn2c2cccnc21)N1CCN(c2ccc(Cl)cc2)CC1 | -0.5 | 0.6 | 0.5 | 3.3 | nt | nt
Oc1c(-c2cc(-c3ccco3)[nH]n2)ccc2ccccc12 | 1.0 | 2.6 | 115.6* | 1.2 | 149.1* | 13.2*
O=C1c2cccc3cccc(c23)C(=O)N1CCN1CCN(C(=S)Nc2ccc(Cl)cc2)CC1 | -4.5 | 0.8 | 96.5* | 5.0 | 109.7* | 64.8*
Cn1c(N)c(C(C[N+](=O)[O-])c2c(F)cccc2Cl)c(=O)n(C)c1=O (configuration not stated) | -6.5 | 1.1 | 1.3 | -2.1 | nt | nt
c1ccc(-c2csc3nnc(SCc4ccc5c(c4)OCO5)n23)cc1 | -7.4 | -1.3 | 83.7* | 0.0 | 48.1* | 130.4*
O=C(Nc1ccccc1C(=O)N/N=C/c1ccncc1)c1ccccc1 | -6.2 | -0.4 | 101.4* | -2.7 | 40.7 | 36.5*
COc1ccc(NC(=O)c2ccc(Cl)nc2)cc1S(=O)(=O)N1CCOCC1 | -5.7 | -0.6 | 92.2* | -0.1 | 101.8* | 20.9*
Cc1cccc(-c2nsc(SCC(=O)Nc3ccc4c(c3)OCO4)n2)c1 | -2.1 | 7.7 | 105.2* | 0.2 | 21.4 | 15.8*
O=C(Nc1nc2ccc(F)cc2s1)c1cccs1 | -2.5 | -3.0 | 98.9* | -0.4 | 136.0* | 8.9
Cc1ccccc1OCc1nc2ccccc2c(=O)n1/N=C/c1c[nH]c2ccccc12 | 1.2 | 31.6 | 85.5* | 5.4 | 35.4 | 88.8*
O=C(c1cc(COc2ccc(F)c(F)c2)on1)N1CCN(C2CCCCC2)C(=O)C1 | -7.6 | 0.5 | 0.3 | -5.3 | nt | nt
O=C(Nc1cccnc1)c1sc(Nc2ccccc2)nc1-c1ccccc1 | 0.3 | 1.9 | 39.9 | -1.6 | nt | nt
O=C(CN1C(=O)CSc2ccc(S(=O)(=O)N3CCCCC3)cc21)NCc1ccccc1Cl | -3.2 | 0.5 | 2.5 | -2.7 | nt | nt
Cc1cc(=O)oc2cc(OCC(=O)OCC(=O)Nc3c(C)n(C)n(-c4ccccc4)c3=O)ccc12 | -2.1 | 0.4 | -1.5 | 0.1 | nt | nt
COc1ccccc1-n1cc(-c2ccccc2)[nH]c1=S | -9.0 | 0.7 | 102.3* | -5.7 | 105.7* | 48.5*
O=C(NCCOc1ccccc1)C1Nc2ccc(C(F)(F)F)cc2C2c3ccccc3CC12 (configuration not stated) | -9.0 | 10.2 | 87.0* | -3.4 | 6.5 | 78.4*
O=C(NCCCn1ccnc1)c1cc(-c2cccs2)on1 | -3.6 | -0.3 | 142.6* | -6.1 | 457.6* | 46.1*
NS(=O)(=O)c1ccc(CCNC(=O)COC(=O)C2CCN(c3ccc(C(F)(F)F)cn3)CC2)cc1 | 4.4 | 2.8 | -1.5 | 4.6 | nt | nt
COC(=O)c1[nH]c2ccccc2c1NC(=O)Oc1ccccc1 | -6.3 | 1.0 | 95.4* | -6.2 | 48.2* | 19.1*
C=CCNC(=O)/C(C#N)=C\c1cc(Cl)c(OCC)c(OC)c1 | -8.8 | 6.3 | 6.1 | -1.7 | nt | nt
O=C(CN1CCCC1)Nc1nnc(-c2cccs2)s1 | -10.0 | 0.6 | 125.9* | -8.2 | 124.6* | 16.0*
O=C(CCC(=O)c1ccc(Cl)cc1)OCc1nc2ccsc2c(=O)[nH]1 | -2.6 | 1.3 | 0.2 | 2.8 | nt | nt
Cc1ccc(NC(=O)c2cccc3cccnc23)cc1 | -9.2 | 2.3 | 120.9* | -0.7 | 109.6* | 30.1*
O=C(N/N=C/c1cccnc1)c1ccc2ccccc2c1O | -0.4 | -0.1 | nt | -2.6 | nt | nt
N=C1S/C(=C\c2ccco2)C(=O)N1c1nccs1 | 3.4 | 7.6 | 112.2* | 16.1 | 111.3* | 10.2*
